Laboratory results taken from PubChem BioAssay (NCI).
Compounds without any hit were thinned out: in the full panel of roughly 79,000, 15% have a hit. Active and inactive are the calls of the source. No stated cut-off is given here; in the data, active means growth inhibition above about 70%; inactive means the rest.

Tests used:
[1] = NCI Yeast Anticancer Drug Screen. Data for the rad52 strain (AID 147);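 further: 0% = growth of vehicle-treated control cultures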; settings: S. cerevisiae rad52 mutant growth inhibition, stronger effect = higher value
Outline: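 DNA repair-defective yeast; compound exposure; growth scored against vehicle controls.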

[2] = NCI Yeast Anticancer Drug Screen. Data for the wt1 strain (AID 149);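 further: 0% = growth of vehicle-treated wt1 cultures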; settings: S. cerevisiae wt1 strain (SPY 50644) growth inhibition, stronger effect = higher value
Outline: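 Growth inhibition read against vehicle controls after compound exposure of the wt1 yeast strain.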

[3] = NCI Yeast Anticancer Drug Screen. Data for the rad50EPP+ strain (AID 151);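 further: 0% = growth of vehicle-treated control cultures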; settings: S. cerevisiae rad50 mutant strain, stronger effect = higher value
Outline: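 rad50EPP+ yeast treated with test compounds. Readout: growth vs vehicle control.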

[4] = NCI Yeast Anticancer Drug Screen. Data for the mgt1 strain (AID 153); settings: S. cerevisiae mgt1 mutant growth inhibition, stronger effect = higher value
Outline: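 Growth inhibition relative to vehicle controls was scored for the mgt1 yeast strain after compound exposure.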

[5] = NCI Yeast Anticancer Drug Screen. Data for the rad50 strain (AID 155);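 further: 0% = growth of vehicle-only cultures of the same strain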; settings: S. cerevisiae rad50 strain growth inhibition, stronger effect = higher value
Outline: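 Readout: growth inhibition relative to vehicle-treated cultures. Compound exposure was carried out in a genetically defined yeast strain deficient in DNA damage repair.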

[6] = NCI Yeast Anticancer Drug Screen. Data for the mec2-1 strain (AID 157); settings: S. cerevisiae mec2-1 strain, stronger effect = higher value
Outline: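 Growth inhibition is read against vehicle-treated controls after compound exposure of the mec2-1 yeast strain, which is defective in DNA damage repair or cell cycle control.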

[7] = NCI Yeast Anticancer Drug Screen. Data for the rad14 strain (AID 159);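 further: 0% = growth of vehicle-treated control cultures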; settings: S. cerevisiae rad14 strain growth inhibition, stronger effect = higher value
Outline: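 Growth inhibition vs vehicle controls; genetically altered yeast strain (DNA damage repair defect) treated with test compounds.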

[8] = NCI Yeast Anticancer Drug Screen. Data for the sgs1 mgt1 strain (AID 161);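 further: 0% = growth of cultures given vehicle only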; settings: S. cerevisiae sgs1 mgt1 strain, stronger effect = higher value
Outline: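 Growth of a repair-deficient yeast mutant was monitored after compound treatment and expressed as inhibition relative to vehicle-treated cultures.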

[9] = NCI Yeast Anticancer Drug Screen. Data for the CLN2oe strain (AID 163);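 further: 0% = growth of vehicle-only control cultures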; settings: S. cerevisiae CLN2oe strain, stronger effect = higher value
Outline: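 Compound-treated yeast; growth vs vehicle ctrl = % inhibition. Genetically altered strain (cell-cycle control).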

[10] = NCI Yeast Anticancer Drug Screen. Data for the bub3 strain (AID 167); settings: S. cerevisiae bub3 mutant strain, stronger effect = higher value
Outline: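 Readout: yeast growth inhibition, expressed relative to vehicle-only wells. The test organism is a mutant strain from a panel with lesions in DNA repair or checkpoint genes.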

[11] = NCI Yeast Anticancer Drug Screen. Data for the wt2 strain (AID 169);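 further: 0% = growth of vehicle-treated yeast cultures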; settings: S. cerevisiae wt2 strain growth inhibition, stronger effect = higher value
Outline: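 Compound exposure of yeast; growth compared with vehicle controls; inhibition reported.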

[12] = NCI Yeast Anticancer Drug Screen. Data for the mlh1 strain (AID 171);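 further: 0% = growth of vehicle-treated control cultures of the same strain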; settings: S. cerevisiae mlh1 strain growth inhibition, stronger effect = higher value
Outline: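 Compounds are applied to a genetically altered yeast strain, and its growth is compared with that of vehicle-treated cultures to give percent inhibition.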

[13] = NCI Yeast Anticancer Drug Screen. Data for the mlh1 rad18 strain (AID 175); settings: S. cerevisiae mlh1 rad18 strain growth inhibition, stronger effect = higher value
Outline: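 Cells of a genetically altered yeast strain, deficient in DNA damage repair, were treated with compound. Their growth was then compared with that of vehicle-treated cultures to give inhibition.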

[14] = NCI Yeast Anticancer Drug Screen. Data for the rad18 strain (AID 177); settings: S. cerevisiae rad18 mutant growth inhibition, stronger effect = higher value
Outline: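 Compounds are applied to a repair-deficient yeast strain, and growth is compared with that of vehicle-treated cultures to give percent inhibition.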

[15] = NCI Yeast Anticancer Drug Screen. Data for the cln2 rad14 strain (AID 165);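 further: 0% = growth equal to vehicle treated cultures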; settings: S. cerevisiae cln2 rad14 strain, stronger effect = higher value
Outline: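 Growth inhibition, relative to vehicle-treated controls, is the read-out. The test organism is a yeast strain with defined genetic alterations, cln2 rad14.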

[16] = NCI Yeast Anticancer Drug Screen. Data for the sgs1 strain (AID 173);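 further: 0% = growth of vehicle-only control cultures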; settings: S. cerevisiae sgs1 mutant, stronger effect = higher value
Outline: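 Compounds applied to genetically altered yeast; growth compared with vehicle-treated cultures to give % inhibition.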

[17] = at 5.0 µM (retest, dose inferred, filed as 0.5)
[18] = at 50.0 µM (retest, dose inferred, filed as 5.0)

Measured: growth inhibition

CCC(=O)c1cc(C(=O)C(=S)SC)cc(C(=O)C(=S)SC)c1
active: [1]; at 11.0 µM 97% | [1]; at 33.0 µM 97% | [1]; at 100.0 µM 90% | [2]; at 11.0 µM 93% | [2]; at 33.0 µM 98% | [2]; at 100.0 µM 96% | [3]; at 11.0 µM 86% | [3]; at 33.0 µM 96% | [3]; at 100.0 µM 93% | [4]; at 11.0 µM 99% | [4]; at 33.0 µM 98% | [4]; at 100.0 µM 95% | [5]; at 11.0 µM 96% | [5]; at 33.0 µM 97% | [5]; [18] 96% | [5]; at 50.0 µM 85.4% | [5]; at 100.0 µM 89% | [6]; at 11.0 µM 98% | [6]; at 33.0 µM 98% | [6]; [18] 96% | [6]; at 50.0 µM 86.8% | [6]; at 100.0 µM 95% | [7]; at 11.0 µM 94% | [7]; at 33.0 µM 98% | [7]; at 100.0 µM 95% | [8]; [18] 96% | [8]; at 50.0 µM 85.3% | [9]; at 11.0 µM 96% | [9]; at 33.0 µM 98% | [9]; at 100.0 µM 91% | [10]; at 11.0 µM 98% | [10]; at 33.0 µM 98% | [10]; at 50.0 µM 86.7% | [10]; at 100.0 µM 91% | [11]; at 11.0 µM 98% | [11]; at 33.0 µM 98% | [11]; at 100.0 µM 94% | [12]; at 11.0 µM 98% | [12]; at 33.0 µM 96% | [12]; at 100.0 µM 93% | [13]; [18] 96% | [13]; at 50.0 µM 86.8% | [14]; at 11.0 µM 97% | [14]; at 33.0 µM 98% | [14]; at 100.0 µM 94%
inactive: [1]; at 1.2 µM 1% | [1]; at 3.7 µM 57% | [2]; at 1.2 µM -2% | [2]; at 3.7 µM 17% | [3]; at 1.2 µM 3% | [3]; at 3.7 µM 50% | [4]; at 1.2 µM -12% | [4]; at 3.7 µM 51% | [5]; at 1.2 µM 1% | [5]; at 3.7 µM 43% | [5]; [17] 30% | [6]; at 1.2 µM -9% | [6]; at 3.7 µM 36% | [6]; [17] 56% | [7]; at 1.2 µM 1% | [7]; at 3.7 µM 22% | [8]; [17] 22% | [9]; at 1.2 µM 28% | [9]; at 3.7 µM 69% | [10]; at 1.2 µM 6% | [10]; at 3.7 µM 44% | [10]; [17] 35% | [10]; [18] 68% | [11]; at 1.2 µM 19% | [11]; at 3.7 µM 59% | [12]; at 1.2 µM 0% | [12]; at 3.7 µM 40% | [13]; [17] 42% | [14]; at 1.2 µM -6% | [14]; at 3.7 µM 49%

CC(C)CCCC(C)C1CCC2C3CCC4=CC(=O)/C(=C\O)CC4(C)C3CCC12C (stereo not drawn)
inactive: [1]; at 1.2 µM 1% | [1]; at 3.7 µM 2% | [1]; at 11.0 µM 3% | [1]; at 33.0 µM 6% | [1]; at 100.0 µM 25% | [2]; at 1.2 µM 1% | [2]; at 3.7 µM 1% | [2]; at 11.0 µM 2% | [2]; at 33.0 µM 3% | [2]; at 100.0 µM 16% | [3]; at 1.2 µM 2% | [3]; at 3.7 µM -2% | [3]; at 11.0 µM -6% | [3]; at 33.0 µM -8% | [3]; at 100.0 µM -4% | [4]; at 1.2 µM -1% | [4]; at 3.7 µM 1% | [4]; at 11.0 µM 1% | [4]; at 33.0 µM 0% | [4]; at 100.0 µM 6% | [5]; at 1.2 µM 1% | [5]; at 3.7 µM 0% | [5]; [17] 5% | [5]; at 11.0 µM -2% | [5]; at 33.0 µM 0% | [5]; [18] 47% | [5]; at 50.0 µM 15.9% | [5]; at 100.0 µM 21% | [6]; at 1.2 µM -2% | [6]; at 3.7 µM -6% | [6]; [17] 3% | [6]; at 11.0 µM -7% | [6]; at 33.0 µM -2% | [6]; [18] 45% | [6]; at 50.0 µM 6.2% | [6]; at 100.0 µM 22% | [7]; at 1.2 µM 1% | [7]; at 3.7 µM 2% | [7]; at 11.0 µM 3% | [7]; at 33.0 µM 7% | [7]; at 100.0 µM 20% | [8]; [17] 7% | [8]; [18] 48% | [8]; at 50.0 µM 14.9% | [15]; [17] 0% | [15]; [18] 26% | [15]; at 50.0 µM 48.5% | [10]; at 1.2 µM 4% | [10]; at 3.7 µM -1% | [10]; [17] 6% | [10]; at 11.0 µM -10% | [10]; at 33.0 µM -9% | [10]; [18] 54% | [10]; at 50.0 µM 47.8% | [10]; at 100.0 µM 21% | [11]; at 1.2 µM 2% | [11]; at 3.7 µM 0% | [11]; at 11.0 µM 2% | [11]; at 33.0 µM 1% | [11]; at 100.0 µM 10% | [12]; at 1.2 µM -1% | [12]; at 3.7 µM -2% | [12]; at 11.0 µM -3% | [12]; at 33.0 µM -2% | [12]; at 100.0 µM 15% | [16]; at 1.2 µM 0% | [16]; at 3.7 µM -1% | [16]; at 11.0 µM -1% | [16]; at 33.0 µM 3% | [16]; at 100.0 µM 29% | [13]; [17] 2% | [13]; [18] 52% | [13]; at 50.0 µM 26.1% | [14]; at 1.2 µM 3% | [14]; at 3.7 µM 3% | [14]; at 11.0 µM 2% | [14]; at 33.0 µM 6% | [14]; at 100.0 µM 28%
